Cruzain inh Det: blocks cruzain activity in presence of Triton detergent; P25779; purified cruzain, Z-FR-AMC fluorescence, 0.01% Triton; Potency, µM, most hits filed as inhibitors; 200,000 compounds, 0.43% hits; AID 1478; further: nearly all actives have a fitted effect of over 40% in size
Target sequence (P25779 123-467 limits assumed): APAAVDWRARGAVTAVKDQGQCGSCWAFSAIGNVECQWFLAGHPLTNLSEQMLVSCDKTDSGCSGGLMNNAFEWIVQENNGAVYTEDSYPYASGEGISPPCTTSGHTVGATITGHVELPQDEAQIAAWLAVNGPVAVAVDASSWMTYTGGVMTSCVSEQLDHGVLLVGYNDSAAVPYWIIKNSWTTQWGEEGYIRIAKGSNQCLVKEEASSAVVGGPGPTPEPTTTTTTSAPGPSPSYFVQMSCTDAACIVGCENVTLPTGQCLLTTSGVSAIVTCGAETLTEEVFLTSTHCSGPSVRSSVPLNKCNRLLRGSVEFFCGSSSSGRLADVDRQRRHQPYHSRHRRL
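Purified cruzain (1.5 nM final) was preincubated with compounds for 15 min at room temperature in 100 mM sodium acetate pH 5.5, 5 mM DTT, 0.01% Triton X-100. Reaction started with 2 uM Z-FR-AMC; AMC fluorescence change over 60 s gave activity.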
Cruzain noTriton: blocks cruzain activity in detergent-free assay; 200,000 compounds, 2.3% hits; P25779; Potency, µM, usual class: inhibitors; purified cruzain, Z-FR-AMC fluorescence, no detergent; further: nearly all actives have a fitted effect of over 40% in size
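Detergent-free condition (0.00005% Triton X-100) in acetate buffer pH 5.5 with DTT. 1.5 nM enzyme and compound were pre-mixed 15 min, then 2 uM Z-FR-AMC substrate added; reaction progress from fluorescence change between first and third reads (60 s).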
Hits are given with their value; – = inactive; ? = inconclusive. This is a sample that favours compounds with a hit; in the whole collection about 2.5% have one here. The call rests on the fitted dose curve; in most records, active means well fitted curve in the direction sought with a large enough effect; inconclusive means small, poorly fitted or top-dose-only effect, or another doubt; inactive means no such curve, though single readings can be large; an effect the other way counts as inactive or inconclusive.

SMILES	Cruzain inh Det	Cruzain noTriton
CCCN(CCC)c1nn2c(=O)c(C(=O)NCc3cc(Br)ccc3OC)cnc2s1	–	–
COc1ccc(CNCc2c(C(=O)O)c(C)n(Cc3ccccc3C)c2C)c(OC)c1	–	–
Cc1cccc(NC(=O)c2ccc3c(O)c(S(=O)(=O)c4ccccc4)c(=O)[nH]c3c2)c1C	–	–
COc1ccccc1/C=N/n1c(N)c(S(=O)(=O)c2cccs2)c2nc3ccccc3nc21	–	7.9µM
COc1ccc2c(C)c(CCC(=O)NCc3ccc(C)cc3)c(=O)oc2c1	–	–
C/C(=N\NC(=O)c1ccc(C)cc1C)c1ccc2c(c1)Nc1ccccc1S2	–	?
CC(=O)Nc1ccc(NC(=O)CCc2c(C)nc3c(c(C)nn3-c3ccc(C)cc3)c2C)cc1	–	?
Cc1ccc(C2=CC(c3ccccc3F)n3c(nc4ccccc43)N2)cc1C (configuration not stated)	–	–
CCOc1ccc(NC(=O)NCc2ccc3c(c2)CCN3C(C)=O)cc1	–	–
CC(C)(C)NC[C@H](O)COc1cccc2c1C[C@@H](O)[C@@H](O)C2	–	–
O=C(c1ccco1)N1CCN(c2nc3ccccc3n3nnnc23)CC1	–	–
CC(=O)c1cccc(NC(=O)CN2C(=O)CC(c3ccc(C)cc3C)=Nc3ccccc32)c1	–	–
CC1=N/C(=C\c2ccc([N+](=O)[O-])cc2)C(=O)N1c1ccc(Cl)cc1	–	16µM
COc1ccccc1/C=C/C(=O)c1ccc(Cl)cc1	–	–
Cc1cc(O)ccc1Nc1nc(-c2sc(N)nc2C)cs1	–	?
COC(=O)/C(=C/c1ccco1)NC(=O)c1ccccc1	–	–
Nc1ncnc2c1ncn2[C@H]1O[C@@H](C(=O)OCCO)[C@@H](O)[C@H]1O	–	–
COc1ccccc1/C=C/C(=C1/C(=O)N(c2ccccc2)N=C1C)c1ccc(C)cc1	–	25µM
O=C1OC(c2ccccc2)=N/C1=C\C=C\c1ccccc1[N+](=O)[O-]	13µM	16µM
COc1cc2c(cc1NC(=O)c1cccc([N+](=O)[O-])c1)oc1ccccc12	–	16µM
COC(=O)c1ccc(-n2c(C)cc(-c3csc(NC(=O)c4ccc(S(=O)(=O)N(C)C)cc4)n3)c2C)cc1	–	4µM
Cc1[nH]nc(-c2ccc(OCc3cnn(-c4ccccc4)c3)cc2O)c1Oc1ccccc1F	–	20µM
Cc1cc(C)c(S(=O)(=O)Nc2ccc3c(c2)CCC3)c(C)c1	–	–
CC(C)(C)C1CCc2c(sc(NC(=O)c3cccs3)c2C(N)=O)C1 (configuration not stated)	–	13µM
COc1ccc(N2C(=O)C(Cl)=C(N3CCN(Cc4ccccc4)CC3)C2=O)cc1	18µM	–
SMILES	Cruzain inh Det	Cruzain noTriton
CCOC(=O)CSc1nc2cc3c(cc2c(=O)n1CCCC(=O)NCCc1ccc(OC)c(OC)c1)OCO3	–	–
Cn1c(=O)oc2cc(S(=O)(=O)Nc3ccc4c(c3)OCO4)ccc21	–	32µM
CC(=O)NCCc1nc2ccccc2n1CCCCOc1ccc(Cl)cc1	–	?
O=C(NCC(c1ccco1)S(=O)(=O)c1cccs1)c1ccc(Cl)cc1 (configuration not stated)	–	–
CN(Cc1ccccc1)c1ccc(-c2nc(-c3ccncc3)no2)cc1[N+](=O)[O-]	–	–
NNC(=O)[C@@H](O)[C@H](O)[C@H](O)CO	–	–
CN(c1ccccc1)S(=O)(=O)c1ccc(NC(=O)c2ccc(-c3ccccc3)cc2)cc1	–	25µM
CCOc1ccc(C(=O)NC(=S)Nc2ccc(NC(=O)CC)cc2)cc1[N+](=O)[O-]	–	?
COc1cc(/C=C(/C#N)C(=O)NCCc2c[nH]c3ccccc23)ccc1OCc1ccccc1F	–	7.94µM
Cc1ccc(CSc2cn(CC(=O)N3CCCCCC3)c3ccccc23)cc1	–	–
CCc1nc2ccc(C(=O)NCCc3ccc(OC)c(OC)c3)cc2nc1CC	–	–
CC(C)(C)c1ccc(OCC2CO2)cc1 (configuration not stated)	–	–
Cc1nn(C)c2c1c(-c1ccccc1)cc(=O)n2CC(=O)NC(C)c1ccccc1 (configuration not stated)	–	–
O=C(Nc1cc(-c2ccccc2F)nn1-c1ccccc1)c1ccccc1Br	–	32µM
CCCCn1c2ccc(F)cc2c2nnc(SCCN3CCCCC3)nc21	16µM	?
CCc1c(C)sc(NC(=O)CSc2nc3c(c(C(F)(F)F)n2)CCc2ccccc2-3)c1C#N	–	4µM
CC(C)(C)C(=O)Cn1c(=O)n(CCCCCC(=O)NCc2ccccc2Cl)c(=O)c2sccc21	–	–
Cc1cc(C)cc(NC(=O)c2cc(C)nc3c2c(C)nn3-c2ccccc2)c1	–	–
CC(=O)Nc1ccc(N2N=C(C)C(N=Nc3ccccc3)C2=O)cc1 (configuration not stated)	–	?
CCCCCCn1c(O)c(/C=C2\C=NN=C2c2ccccc2)sc1=S	–	16µM
CC(C)Oc1ccc(CNC(=O)CCn2c(=O)c3cccn3c3ccc(F)cc32)cc1	–	–

Screens (PubChem BioAssay)
